Results on twelve molecules are retold here after PubChem BioAssay (NCATS).

Structures are written as SMILES. Results filed as inconclusive are left out. The source made the active and inactive calls. Unless noted, the call rests on the fitted dose curve; in most records, active means well fitted curve in the direction sought with a large enough effect; inconclusive means small, poorly fitted or top-dose-only effect, or another doubt; inactive means no such curve, though single readings can be large; an effect the other way counts as inactive or inconclusive.

Experiment [1] is described as follows: qHTS assay for small molecule antagonists of peroxisome proliferator-activated receptor delta signaling (AID 588535; active means well fitted inhibition curve with a large enough effect in the signal ratio, with a control signal flat, not every such curve was filed as active; the % refers to the signal ratio;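 on max response: cells co-treated with a PPAR-delta agonist as stimulator during compound exposure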). Conditions: HEK293T PPARd-UAS-bla, beta-lactamase FRET ratio, 18 h; 460 nm channel. A digest of the protocol:
(§1)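 Antagonist-mode qHTS using GeneBLAzer PPAR-delta-UAS-bla HEK293T cells; compound exposure 18 hrs at 37 C over a titration. Ratiometric CCF4 fluorescence at 460/530 nm; concentration-response points fitted to the Hill equation.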

Experiment [2] deals with Peroxisome proliferator-activated receptor delta (Homo sapiens) (UniProt Q03181). Described as above. Conditions: HEK293T PPARd-UAS-bla, beta-lactamase FRET ratio, 18 h; series mostly up to 76.7 µM. In a few lines: as §1
Experiment [3] deals with Vitamin D3 receptor (Homo sapiens) (UniProt P11473). Kind of experiment: qHTS assay for small molecule antagonists of vitamin D receptor signaling (AID 588541; calls by dose curve;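 further: receptor activated by calcitriol during compound treatment; on the % scale 0 is the no-effect control and ±100 the full control effect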). Conditions: HEK293T VDR-UAS-bla, beta-lactamase ratio, antagonist mode; series mostly up to 76.7 µM. A digest of the protocol: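 Antagonist-mode beta-lactamase reporter assay: HEK293T VDR-UAS-bla cells were exposed to titrated compound alongside 1-alpha,25-dihydroxyvitamin D3 at 3 nM final for 16 h. Values were normalized to the 50 nM agonist control and DMSO basal, with IC50 and efficacy from Hill equation fits.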

Experiment [4] can be described thus: qHTS assay for small molecule antagonists of retinoid X receptor alpha signaling (AID 588546; active means well fitted inhibition curve with a large enough effect in the signal ratio, with a control signal flat, not every such curve was filed as active; the % refers to the signal ratio;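 further: cells stimulated with 9-cis-retinoic acid as agonist; on the % scale 0 is the no-effect control and ±100 the full control effect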). Conditions: HEK293T RXRa-UAS-bla, beta-lactamase ratio, antagonist mode; measured here: W530 green channel, cytotoxicity proxy. In a few lines: (§2)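 Beta-lactamase reporter inhibition, read as CCF4 fluorescence ratio (ex 405, em 460/530 nm) after 2 h at RT. HEK293T UAS-bla cells, 2500/well, were stimulated with 9-cis-RA at 500 or 100 nM final alongside test compound for 18 h at 37 C.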

The target in experiment [5] is Retinoic acid receptor RXR-alpha (Homo sapiens) (UniProt P19793). The description is as above. Conditions: HEK293T RXRa-UAS-bla, beta-lactamase ratio, antagonist mode. A digest of the protocol: as §2
Experiment [6] is described as follows: qHTS assay for cell viability of the p53RE-bla HCT-116 cell line (AID 743292). Further: on the % scale 0 is the no-effect control and ±100 the full control effect; nearly all actives have a fitted effect of over 55% in size. Conditions: p53RE-bla HCT-116 viability, ATP luminescence, 16 h; series mostly up to 95 µM. A digest of the protocol: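 Compound-exposed HCT-116 (p53RE-bla) cells, 4,000 per well, were kept 16 h at 37 C following a 5 h preincubation. Cell number was estimated from total ATP by CellTiter-Glo luminescence read after 30 min at room temperature.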
(In general: qHTS replaces the single test concentration by a dilution series.)

Another experiment concerns AA1029. In words: qHTS profiling for inhibitors of Plasmodium falciparum proliferation (AID 504749). Further: nearly all actives have a fitted effect of over 60% in size. Further: potency means the concentration at half of the fitted maximal effect. Conditions: P. falciparum in erythrocytes, SYBR Green DNA, 72 h; series mostly up to 28.7 µM. A digest of the protocol:
(§3)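 In a 72 h erythrocytic culture (37 C, humidified, 5% CO2) at 2.5% hematocrit and 0.3% starting parasitemia, compounds were tested; SYBR Green I in detergent lysis buffer stained parasite DNA overnight.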

The subject of the next experiment is C2A. The description is as above. Conditions: P. falciparum in erythrocytes, SYBR Green DNA, 72 h; series mostly up to 28.7 µM. A digest of the protocol:
as §3

Another experiment deals with CP194. The experiment is described as above. Conditions: P. falciparum in erythrocytes, SYBR Green DNA, 72 h; series mostly up to 28.7 µM. In a few lines: as §3
A further experiment relates to CP203. The description is as above. Conditions: P. falciparum in erythrocytes, SYBR Green DNA, 72 h; series mostly up to 28.7 µM. In a few lines:
as §3

In the next experiment the test system is CP215. Described as above. Conditions: P. falciparum in erythrocytes, SYBR Green DNA, 72 h; series mostly up to 28.7 µM. In a few lines: as §3
The subject of a further experiment is CP265. The description is as above. Conditions: P. falciparum in erythrocytes, SYBR Green DNA, 72 h; series mostly up to 12.8 µM. In a few lines: as §3
The test system of another experiment is CP266. Described as above. Conditions: P. falciparum in erythrocytes, SYBR Green DNA, 72 h; series mostly up to 12.8 µM. In a few lines: as §3
A further experiment concerns CP269. The experiment is described as above. Conditions: P. falciparum in erythrocytes, SYBR Green DNA, 72 h; series mostly up to 28.7 µM. In a few lines: as §3
The subject of another experiment is CP305. The experiment is described as above. Conditions: P. falciparum in erythrocytes, SYBR Green DNA, 72 h; series mostly up to 28.7 µM. In a few lines:
as §3

Another experiment deals with DIV30. Described as above. Conditions: P. falciparum in erythrocytes, SYBR Green DNA, 72 h; series mostly up to 28.7 µM. In a few lines:
as §3

The test system of a further experiment is P93_24. The experiment is described as above. Conditions: P. falciparum in erythrocytes, SYBR Green DNA, 72 h; series mostly up to 28.7 µM. In a few lines: as §3
The test system of another experiment is PAD. The experiment is described as above. Conditions: P. falciparum in erythrocytes, SYBR Green DNA, 72 h; series mostly up to 28.7 µM. In a few lines: as §3
The test system of the next experiment is PC49. The experiment is described as above. Conditions: P. falciparum in erythrocytes, SYBR Green DNA, 72 h; series mostly up to 28.7 µM. A digest of the protocol:
as §3

Another experiment has as its system TAB165. The description is as above. Conditions: P. falciparum in erythrocytes, SYBR Green DNA, 72 h; series mostly up to 28.7 µM. In a few lines:
as §3

Vitamin D3 receptor (Homo sapiens), sequence (P11473 whole entry, looked up): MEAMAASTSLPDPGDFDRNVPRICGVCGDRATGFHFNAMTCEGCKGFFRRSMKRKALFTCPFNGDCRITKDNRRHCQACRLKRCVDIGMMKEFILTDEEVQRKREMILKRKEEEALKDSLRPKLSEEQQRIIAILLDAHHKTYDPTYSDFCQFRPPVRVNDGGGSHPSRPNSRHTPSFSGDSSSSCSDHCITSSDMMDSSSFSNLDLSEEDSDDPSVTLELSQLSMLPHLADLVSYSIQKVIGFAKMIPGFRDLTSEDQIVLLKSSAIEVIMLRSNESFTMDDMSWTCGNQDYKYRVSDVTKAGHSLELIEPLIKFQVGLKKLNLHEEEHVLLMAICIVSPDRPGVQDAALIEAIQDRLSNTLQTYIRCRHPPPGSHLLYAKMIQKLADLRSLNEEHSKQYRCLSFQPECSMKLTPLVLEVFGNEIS
Peroxisome proliferator-activated receptor delta (Homo sapiens), sequence (Q03181 whole entry, looked up): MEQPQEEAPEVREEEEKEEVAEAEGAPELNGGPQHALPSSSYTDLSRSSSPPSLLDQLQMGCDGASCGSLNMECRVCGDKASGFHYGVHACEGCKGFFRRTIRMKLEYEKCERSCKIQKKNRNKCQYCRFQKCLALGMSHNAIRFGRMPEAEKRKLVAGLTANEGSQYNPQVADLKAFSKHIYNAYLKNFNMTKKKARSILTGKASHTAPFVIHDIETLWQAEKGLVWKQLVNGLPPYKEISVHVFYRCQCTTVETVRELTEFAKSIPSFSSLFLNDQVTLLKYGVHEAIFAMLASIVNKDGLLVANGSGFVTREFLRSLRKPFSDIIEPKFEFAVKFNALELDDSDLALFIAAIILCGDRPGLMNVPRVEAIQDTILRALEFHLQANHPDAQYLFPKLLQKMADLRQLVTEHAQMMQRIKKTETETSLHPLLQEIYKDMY
Retinoic acid receptor RXR-alpha (Homo sapiens), sequence (P19793 whole entry, looked up): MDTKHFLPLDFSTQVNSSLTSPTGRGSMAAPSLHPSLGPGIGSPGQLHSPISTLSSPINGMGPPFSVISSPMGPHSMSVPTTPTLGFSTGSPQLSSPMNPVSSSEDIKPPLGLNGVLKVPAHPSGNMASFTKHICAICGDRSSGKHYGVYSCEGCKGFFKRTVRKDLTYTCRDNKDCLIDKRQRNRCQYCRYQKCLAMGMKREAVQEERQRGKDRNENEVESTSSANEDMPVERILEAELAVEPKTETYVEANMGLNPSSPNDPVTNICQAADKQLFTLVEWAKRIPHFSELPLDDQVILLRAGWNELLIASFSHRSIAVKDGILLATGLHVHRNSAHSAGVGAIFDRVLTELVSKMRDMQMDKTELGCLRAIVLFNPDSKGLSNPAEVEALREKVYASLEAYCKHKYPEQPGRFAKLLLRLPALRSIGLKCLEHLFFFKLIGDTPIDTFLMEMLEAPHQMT

As for `CNC(=O)N(C)c1nnc(C(C)(C)C)s1`, the max response was 22% in experiment [1], -11.1% in [4] and -28.5% (inactive) in experiment [5]. Besides, the Potency result in experiment [2] and in experiment [6] was “inactive” each time. Besides, the outcome in [3] was inactive.
Turning to `CC(=O)OCC(=O)[C@@H]1CC[C@H]2[C@H]3CC[C@H]4C[C@@H](O)CC[C@]4(C)[C@@H]3C(=O)C[C@@]12C`, the Potency entry in the experiment with AA1029, in the experiment on C2A, with CP194, in the experiment with CP203, with CP215 and in the experiment with CP265 was “inactive” each time. Further, the Potency entry in the experiment on CP266, in the experiment with CP269, with CP305, with DIV30, with P93_24 and in the experiment on PAD was “inactive” each time. Moreover, the Potency entry in the experiment with PC49 and in the experiment on TAB165 was “inactive” each time.
Regarding `C[N+]1([O-])[C@@H]2CC[C@H]1CC(OC(=O)[C@@H](CO)c1ccccc1)C2` (some centres not stated), the Potency entry with AA1029, in the experiment with C2A, in the experiment with CP194, in the experiment on CP203, in the experiment with CP215 and in the experiment with CP265 was “inactive” throughout. The Potency entry in the experiment with CP266, in the experiment with CP269, with CP305, in the experiment on DIV30, in the experiment on P93_24 and in the experiment on PAD was “inactive” throughout. Moreover, the Potency entry with PC49 and with TAB165 was “inactive” throughout.
`C[C@@H]1O[C@H](O[C@@H]2C=C3CC[C@H]4[C@@H](CC[C@]5(C)[C@@H](c6ccc(=O)oc6)CC[C@]45O)[C@@]3(C)CC2)[C@@H](O)[C@H](O)[C@@H]1O`: the Potency result with AA1029, in the experiment on C2A, in the experiment on CP194, in the experiment with CP203, in the experiment on CP215 and with CP265 was “inactive” throughout. Moreover, the Potency result in the experiment with CP266, in the experiment on CP269, with CP305, with DIV30, in the experiment on P93_24 and in the experiment on PAD was “inactive” in each case. Also, the Potency entry in the experiment on PC49 and with TAB165 was “inactive” each time.
In the case of `CC(C)N(CC[C@@](C(N)=O)(c1ccccc1)c1ccccn1)C(C)C`, the Potency result in the experiment on AA1029, with C2A, in the experiment on CP194, with CP203, in the experiment on CP215 and in the experiment on CP265 was “inactive” throughout. The Potency entry with CP266, in the experiment on CP269, with CP305, in the experiment with DIV30, in the experiment with P93_24 and with PAD was “inactive” in each case. For the same molecule, the Potency result in the experiment with PC49 and in the experiment with TAB165 was “inactive” throughout.
Regarding `CN(C)[C@@H]1C(=O)C(C(N)=O)=C(O)[C@]2(O)C(=O)C3=C(O)c4c(O)ccc(Cl)c4[C@](C)(O)[C@H]3C[C@@H]12`, the Potency result with AA1029, with C2A, with CP194, with CP203, in the experiment on CP215 and with CP265 was “inactive” in each case. Moreover, the Potency result in the experiment on CP266, in the experiment on CP269, in the experiment with CP305, in the experiment with DIV30, with P93_24 and in the experiment with PAD was “inactive” throughout. The Potency result in the experiment on PC49 and in the experiment with TAB165 was “inactive” each time.
`Clc1ccc([C@@H](OCCN2CCCCC2)c2ccccc2)cc1`: the Potency result in the experiment with C2A and with CP266 was “inactive” throughout. Moreover, the Potency in the experiment with P93_24 is 3.55 µM (active).
For the molecule `CCN[C@]1(c2cccs2)CCCCC1=O`, the Potency result in the experiment on AA1029, in the experiment on C2A, in the experiment on CP194, in the experiment on CP203, in the experiment with CP215 and in the experiment on CP265 was “inactive” throughout. Also, the Potency result with CP266, in the experiment with CP269, in the experiment with CP305, with DIV30, in the experiment on P93_24 and with PAD was “inactive” each time. Further, the Potency entry in the experiment on PC49 and with TAB165 was “inactive” in each case.
Turning to `CNc1ccc(C(=O)CC(O)CCC(C)C2OC(=O)CC(O)CC(=O)CC(O)CC(O)CC(O)CC(O)CC3(O)CC(O)C(C(=O)OC)C(CC(O[C@@H]4OC(C)C(O)C(N)C4O)/C=C/C=C/C=C/C=C/C=C/C=C/C=C/C2C)O3)cc1` (some centres not stated), the Potency entry in the experiment on AA1029, with C2A, in the experiment on CP194, with CP203, in the experiment on CP215 and in the experiment on CP265 was “inactive” throughout. The Potency entry in the experiment on CP266, in the experiment on CP269, in the experiment on CP305, in the experiment with DIV30, in the experiment on P93_24 and in the experiment on PAD was “inactive” each time. Moreover, the Potency entry in the experiment on PC49 and with TAB165 was “inactive” in each case.
Consider `COc1cc2c(cc1OC)[C@@]13CCN4CC5=CCOC6CC(=O)N2C1[C@H]6[C@@H]5C[C@@H]43` (some centres not stated), for which the Potency entry in the experiment with AA1029, in the experiment with C2A, in the experiment on CP194, in the experiment with CP203, in the experiment with CP215 and in the experiment with CP265 was “inactive” throughout. The Potency entry with CP266, with CP269, with CP305, with DIV30, with P93_24 and with PAD was “inactive” each time. The Potency result in the experiment with PC49 and with TAB165 was “inactive” each time.
For the molecule `O=c1ccc2cc(O[C@H]3O[C@@H](CO)[C@@H](O)[C@@H](O)[C@@H]3O)c(O)cc2o1`, the Potency result in the experiment with AA1029, in the experiment with C2A, in the experiment on CP194, in the experiment with CP203, in the experiment with CP215 and with CP265 was “inactive” throughout. The Potency entry in the experiment with CP266, in the experiment on CP269, with CP305, in the experiment with DIV30, with P93_24 and in the experiment with PAD was “inactive” throughout. Moreover, the Potency result with PC49 and with TAB165 was “inactive” in each case.
Turning to `C=CC1CN2CCC1CC2C(OC(=O)OCC)c1ccnc2ccc(OC)cc12` (configuration not stated), the Potency in the experiment on AA1029 is 5.01 µM (active); with CP194, 6.01 µM (active); in the experiment with CP203, 8.49 µM (active); with CP215, 12 µM (active); in the experiment on CP265 it was 5.01 µM (active); with CP269 it was 9.53 µM (active). Moreover, the Potency with CP305 was 9.53 µM (active); in the experiment with DIV30 it was 9.53 µM (active); in the experiment with P93_24, 7.94 µM (active); with PAD it was 6.31 µM (active); in the experiment on TAB165, 0.501 µM (active). Also, the Potency entry in the experiment on PC49 was “inactive”.
